High-throughput results: PubChem BioAssay, National Center for Advancing Translational Sciences (NCATS)
Rows were chosen to be rich in hits. Some 8% of all compounds tested hit in one or more screens of this group.
ELG1 DNA repair: blocks ELG1-dependent DNA repair in HEK293T cells | AID 504467 | Potency, µM (highest dose often 46.1 µM), actives largely listed as inhibitors | HEK293T ELG1-luciferase reporter, luminescence, 16 h; DNA damage induced by 5-fluorouridine | actives 2.3% (n = 330,000); note: nearly all actives have a fitted effect of over 55% in size
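Luminescence from the luciferase reporter, measured 30 min after ONE-Glo reagent at room temperature, was the read-out. Beforehand, 2,000 cells per well were exposed for 16 hr at 37 °C to 5-fluorouridine together with compound or vehicle.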
FBPA coupling cs: inhibits coupling enzyme system, counter-screen for aldolase hits | coupling enzyme system counterscreen, AmpLite Red fluorescence | activity change, negative = inhibition, % at 58.2 µM, hits read low | actives 0.67% (n = 290,000) | AID 2472; in the data active = activity change below about -30%
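Compounds tested against the coupling enzymes alone at 57.5 uM final; readout was AmpLite Red fluorescence (525/598 nm) after 20 min at RT.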
TSHR antag: antagonists of human thyroid stimulating hormone receptor; P16473; TSHR-expressing cells, TSH-stimulated cAMP HTRF, 2 h; hits give low values; activity change, negative = inhibition, % at 11.5 µM; actives 0.2% (n = 330,000); AID 504810;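 active = activity change below a set negative limit, meaning inhibition stronger than a set level, cut at about -70% in these data; inconclusive = activity change between two set negative limits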
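Antagonism was scored as loss of TSH-driven cAMP in TSHR cells, stimulated with 4nM TSH (EC80) for 2 hours at 37 deg C and detected by homogeneous HTRF competition immunoassay.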
Gal4-VP16 FLuc: Gal4-VP16 reporter inhibition counter-screen. Drosophila S2 Gal4-VP16 UAS-luciferase, luminescence, 20 h. Potency, µM (top dose mostly 53.6 µM), most hits filed as inhibitors. actives 3.5% (n = 310,000). AID 2546;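 note: Gal4-VP16 expression switched on by copper sulfate through the metallothionein promoter; nearly all actives have a fitted effect of over 50% in size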
RORgamma inh: inhibitors of mouse ROR gamma transcriptional activity; P51450; Drosophila S2 Gal4-RORgamma UAS-luciferase reporter, 20 h; Potency, µM (series often up to 53.6 µM), hits mostly inhibitors; actives 5.4% (n = 310,000); note: nearly all actives have a fitted effect of over 60% in size
Target sequence (P51450 whole entry, looked up, the tested form may be a part): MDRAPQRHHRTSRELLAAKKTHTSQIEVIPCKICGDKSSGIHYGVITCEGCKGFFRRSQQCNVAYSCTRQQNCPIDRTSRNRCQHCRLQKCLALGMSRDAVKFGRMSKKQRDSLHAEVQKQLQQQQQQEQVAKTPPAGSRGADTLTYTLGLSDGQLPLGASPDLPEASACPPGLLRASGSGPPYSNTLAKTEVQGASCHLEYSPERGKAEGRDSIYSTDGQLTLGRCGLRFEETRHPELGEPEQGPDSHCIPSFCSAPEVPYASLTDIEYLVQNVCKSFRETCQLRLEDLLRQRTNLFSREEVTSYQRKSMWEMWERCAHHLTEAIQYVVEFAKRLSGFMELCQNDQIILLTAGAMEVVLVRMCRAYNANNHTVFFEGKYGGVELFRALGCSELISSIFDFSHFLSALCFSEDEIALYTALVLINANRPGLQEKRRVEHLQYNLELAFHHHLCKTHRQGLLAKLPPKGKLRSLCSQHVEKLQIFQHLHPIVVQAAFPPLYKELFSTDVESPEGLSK
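Drosophila Schneider cells stably carrying a metallothionein-driven Gal4 DBD–ROR gamma fusion and a UAS-Photinus luciferase reporter were exposed to compound for 1 hr, then induced with copper sulfate (700 uM final) for 20 hr at ambient temperature before luminescence reading.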
A number is an active result; n = inactive; u = inconclusive; x = no result shown; [ ] = remark or other dose. Unless noted, calls come from the whole dose curve; as a rule, active = well fitted curve in the direction sought with a large enough effect; inconclusive = small, poorly fitted or top-dose-only effect, or another doubt; inactive = no such curve, though single readings can be large; an effect the other way counts as inactive or inconclusive.

SMILES | ELG1 DNA repair | FBPA coupling cs | TSHR antag | Gal4-VP16 FLuc | RORgamma inh
Cc1cccc(C)c1NC(=O)CCCSc1nnc(-c2ccc(F)cc2)n1-c1ccccc1 | 16µM | n | n | n | u
CCN(CC(=O)Nc1c(F)cccc1F)C(=O)CCN1C(=O)C2CC=CCC2C1=O (stereo not drawn) | n | x | n | x | x
CC1=NN(c2ccc(C)c(C)c2)C(=O)/C1=C\C=C\c1ccc([N+](=O)[O-])o1 | u | n | n | u | 10µM
CN1CCC2(CC1)CCN(C(=O)c1ccncc1)CC2 | x | n | x | n | n
O=C1C=C(c2ccc(F)cc2OCc2ccccc2)C[C@@H](c2ccc(F)cc2)C1 | u | x | n | x | x
COc1ccc(NC(=O)c2csc(C)c2)cc1OC | u | n | n | n | n
CC1(CCc2ccccc2)NC(=O)N(CC(=O)N2CCCCCC2)C1=O (stereo not drawn) | n | x | n | x | x
COc1cccc(CNC2CCCC2)c1 | n | n | n | n | n
Nc1cccnc1S(=O)(=O)c1ccccc1 | n | n | n | n | n
Cc1c(NC(=O)/C(C#N)=C/c2ccccc2)c(=O)n(-c2ccccc2)n1C | n | n | n | n | n
Cc1cccnc1CCNCc1c(C(=O)N2C[C@@H](C)O[C@@H](C)C2)nc2ccc(Cl)cn12 | n | x | n | n | n
CCC(=O)N[C@@H]1Cc2ccccc2[C@@H](c2ccccc2)C1 | x | n | x | 8.91µM | n
CCN1CCN(c2ccc(NC(=O)c3ccc([N+](=O)[O-])o3)cc2Cl)CC1 | u | n | n | n[10 µM] | n
COC(=O)c1sc(NC(=O)c2cc(-c3ccccc3)nc3ccccc23)c(C#N)c1C | n | -73 | n | n | n
C/C(=N\Nc1nccnc1Cl)c1ccc(O)cc1 | u | n | n | n | n
CC(C)COc1ccc(C(=O)Nc2ncn[nH]2)cc1 | u | n | n | 3.5µM | 2.8µM
O=C(NNC(=O)C12CC3CC(CC(C3)C1)C2)c1csc(N2CCOCC2)n1 | u | x | n | x | x
COc1cccc(-c2nnc(NC(=O)c3cccc(F)c3)o2)c1 | n | n | n | 0.79µM | 0.32µM
CCC[C@H]1C[C@H](C(=O)NC(C(C)Cl)C2O[C@@H](SC)C(OP(=O)(O)O)[C@@H](O)[C@@H]2O)N(C)C1 (stereo partly drawn) | x | n | x | n | n
CCOC(=O)c1[nH]c2ccc(F)cc2c1NC(=O)CN1CCc2cc(OC)c(OC)cc2C1 | 6.5µM | n | n | n | n
Cc1cccc(C(O)(C(=O)NNc2ccc3ccccc3n2)c2cccc(C)c2)c1 | n | n | n | 13µM | 10µM
O=C(Nc1n[nH]c(=S)s1)c1ccc2ccccc2c1 | u | x | n | n | n
O=C(Cc1ccc(Cl)cc1)Oc1cccc2cccnc12 | n | n | n | 4µM | 1.4µM
Cc1ccc(CN2C(=O)c3ccccc3NC2c2cc(Br)ccc2O)cc1 (stereo not drawn) | n | n | n | n | n
COC(=O)[C@@H]1C[C@@]2(O)[C@@H](O)[C@@H](O)[C@@H](O)C[C@H]2N1CC1CC1 | x | n | x | n | n
SMILES | ELG1 DNA repair | FBPA coupling cs | TSHR antag | Gal4-VP16 FLuc | RORgamma inh
O=C(Nc1ccc(Cl)c(S(=O)(=O)N2CCOCC2)c1)C1=NN(c2ccccc2)C(=O)CC1 | 29µM | x | n | x | x
O=C(Oc1cccc2cccnc12)c1ccc(Br)o1 | n | n | n | u | 11µM
CC(CC(=O)Nc1nccs1)c1ccccc1 (stereo not drawn) | u | n | n | n | n
CCc1ccc2[nH]c(=O)c(CN(Cc3ccccc3OC)Cc3nnnn3Cc3ccco3)cc2c1 | 10µM | n | n | n | n
CC(C)(C)c1ccc(-n2ncc3c2CCCC3NC(=O)C2(C(N)=O)CC2)cc1 (stereo not drawn) | u | n | n | 2.5µM | u
CC(OC(=O)CCCN=C1NS(=O)(=O)c2ccccc21)C(=O)Nc1ccccc1F (stereo not drawn) | n | x | n | x | x
CCOc1ccccc1C(=O)OCC(=O)NCC1CCCCC1 | n | x | n | x | x
CO/N=C(/C)CCC(=O)OC[C@@H]1O[C@H](c2ccccc2)C=C[C@@H]1Oc1ccc(OC)cc1 | x | n | x | n[10 µM] | n[10 µM]
COC(=O)c1ccc(/C=C/c2ccc3cccc(OC(C)=O)c3n2)cc1 | u | n | n | 3.5µM | 5.6µM
CN1CCN(CCCN2c3ccccc3Sc3ccccc32)CC1 | x | n | x | n | n
O=C(N/N=C\c1ccccc1)c1sccc1-n1cccc1 | n | n | n | n | u
